CYP2C19 inhib: blockers of cytochrome P450 2C19 activity – biochemical, luminescence, ADME assay, primary screen; P33261; CYP2C19 Supersomes, luciferin-H EGE luminescence, 30 min; 96,000 compounds, 21% hits; inhibition, % at 5 µM;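 active means CYP2C19 inhibition above a set limit at 5 µM in the primary screen, cut at about 50% in these data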
Target sequence (P33261 whole entry, looked up): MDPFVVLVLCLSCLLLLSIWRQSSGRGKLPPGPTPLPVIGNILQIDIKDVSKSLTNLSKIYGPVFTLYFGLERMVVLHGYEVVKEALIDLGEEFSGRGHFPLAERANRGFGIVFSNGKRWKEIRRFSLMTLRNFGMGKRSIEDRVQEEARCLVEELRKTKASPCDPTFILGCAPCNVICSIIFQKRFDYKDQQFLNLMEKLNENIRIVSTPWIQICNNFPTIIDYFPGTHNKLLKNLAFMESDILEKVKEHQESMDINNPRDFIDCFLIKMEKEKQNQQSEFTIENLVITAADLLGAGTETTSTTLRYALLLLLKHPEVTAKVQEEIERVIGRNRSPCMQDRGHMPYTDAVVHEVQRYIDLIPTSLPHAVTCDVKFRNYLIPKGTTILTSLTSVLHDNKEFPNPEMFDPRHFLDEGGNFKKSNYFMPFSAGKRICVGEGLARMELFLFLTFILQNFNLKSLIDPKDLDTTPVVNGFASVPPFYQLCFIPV
Cav3 T inh: Cav3.2 calcium influx blockers – cell-based, Fluo-4 calcium fluorescence, FDSS, MLSMR library, primary screen; Cav3.2-expressing cells; stronger effect = lower value; AID 449739, 2010; 100,000 compounds, 4% hits; B-score at 10 µM;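 active means single-dose well whose peak fluorescence ratio is a statistical outlier from its plate by either plate-standardised score or position-corrected B-score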
CYP2C19 activ: human CYP2C19 activators, primary screen, biochemical, luminescence | Cytochrome P450 2C19 (Homo sapiens), P33261 | recombinant CYP2C19, luciferin-H EGE luminescence; stronger effect = higher value; 0 = fully inhibited enzyme, 1 = untreated enzyme | activation factor at 5 µM | 96,000 tested, under 10 active;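 active means activation factor of at least 2 at 5 µM in the primary screen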
CYP2C9 inh: blockers of cytochrome P450 2C9 activity – biochemical, luminescence, ADME assay, primary screen | P11712 | inhibition, % at 5 µM | 96,000 compounds, 20% hits | CYP2C9 Supersomes, luciferin-H conversion;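 active means blocking of liver enzyme CYP2C9 beyond about 50% at 5 µM, limit read from the data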
CYP2C9 activ: human CYP2C9 activators, primary screen, biochemical, luminescence | activation factor at 5 µM | Cytochrome P450 2C9 (Homo sapiens), P11712 | recombinant CYP2C9, luciferin-H conversion; stronger effect = higher value; factor 1 = untreated enzyme, 0 = blocked | 96,000 compounds, 1.4% hits;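 active means activation factor of 2 or more for CYP2C9 at a 5 µM dose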
Each line names hits and unclear results; the compound was inactive in the other large screens; ! = not active in a repeat. Compounds with a hit are over-represented: about 27% of the library has one in this group of screens.

CC(=O)c1nn(-c2cccc(Br)c2)cc1C(=O)c1ccc(Br)cc1	CYP2C9 activ 2.4
CN(C)CCCNc1oc(-c2cccc(Cl)c2)nc1C#N	none
CN1CCc2c(c3c(n2C)CCN(C)[C@H]3c2ccccc2F)[C@@H]1c1ccccc1F	none
Cc1ccc(NC(=O)CSc2nnc(Cc3cccn3C)n2-c2ccc(F)cc2)cc1	Cav3 T inh -3.86
COc1ccccc1CNC(=O)Cn1cccc1	none
O=C(NCC1CCN(c2ccc(S(=O)(=O)N3CCOCC3)cc2)CC1)c1cccc(Cl)c1	none
NNC(=O)c1cccc(COc2ccccc2Br)c1	CYP2C19 inhib 98, CYP2C9 inh 78 (no result: Cav3 T inh)
CCCCOc1ccc(S(=O)(=O)NC(=O)NCc2ccc(OCCC)cc2)cc1	Cav3 T inh -3.5 (no result: CYP2C19 inhib, CYP2C19 activ, CYP2C9 inh, CYP2C9 activ)
COc1cccc(NC2SC(=O)N(c3ccccc3)C2=O)c1 (stereo not given)	none
CC1(C)CC(=O)C2=C(C1)NCN(Cc1ccc3c(c1)OCO3)C2	CYP2C9 inh 85
CCn1c(=O)c(=O)n(CC)c2cc(S(=O)(=O)Nc3cccc(OC)c3)ccc21	CYP2C9 inh 87
COC(=O)CCN1CCC(C(N)=O)CC1	none
Cc1ccc2cc(CN(CC3CCCO3)S(=O)(=O)c3ccccc3)c3nnnn3c2c1 (stereo not given)	none (no result: CYP2C19 inhib, CYP2C19 activ, CYP2C9 inh, CYP2C9 activ)
O=C(NC1CCCC1)C(c1ccsc1)N(Cc1ccco1)C(=O)Cc1cccs1 (stereo not given)	Cav3 T inh -6.91
Cc1ccc(CNC(=O)c2ccc(CNc3c(N4CCCC4)c(=O)c3=O)cc2)cc1	CYP2C19 inhib 80, CYP2C9 inh 51
COc1ccc(S(=O)(=O)N2CCC(O)(c3ccc(Cl)cc3)CC2)cc1	CYP2C19 inhib 68, CYP2C9 activ 2.3
CC(C)Oc1ccc(N2CC(C(=O)OCC(=O)NCc3ccccc3)CC2=O)cc1 (stereo not given)	none
COC(=O)c1ccc(CSc2nnc(Nc3cccc(OC)c3)s2)o1	none
COc1ccc(C(=O)COC(=O)CN2C(=O)NC(C)(C)C2=O)cc1OC	none
CCc1cc(C(=O)NNC(=S)NCC2CCCO2)cs1 (stereo not given)	none
Cc1cc(C)c(C)c(S(=O)(=O)NCC(=O)N2CCCC2)c1C	CYP2C19 inhib 78
Cc1ccccc1Cn1ccc(NC(=O)CCSc2nc(-c3ccco3)cc(C(F)(F)F)n2)n1	CYP2C19 inhib 79, CYP2C9 inh 85 (no result: Cav3 T inh)
COc1ccc2nc(C)cc(SCC(=O)O)c2c1	CYP2C19 inhib 50!
NC(=O)CC(NC(=O)Cc1ccc(Br)cc1)c1ccc(N2CCC(Cc3ccccc3)CC2)c([N+](=O)[O-])c1 (stereo not given)	none (no result: CYP2C19 inhib, CYP2C19 activ, CYP2C9 inh, CYP2C9 activ)
c1ccc2c(c1)sc1nnnn12	none (no result: Cav3 T inh)
COc1c2c(c(C)c3c1C(=O)OC3)O[C@@]1(C)CC[C@@]3(O)C(C)(C)OC(=O)CC[C@]3(C)[C@H]1C2	none (no result: CYP2C19 inhib, CYP2C19 activ, CYP2C9 inh, CYP2C9 activ)
CCCn1nnnc1-c1cccc(Cl)c1	none
COc1ccc(OC)c(NC(=O)CN(c2ccc(C(C)C)cc2)S(=O)(=O)c2c(C)noc2C)c1	CYP2C19 inhib 75, Cav3 T inh -4.5, CYP2C9 inh 94
CCCCOc1ccc(CNC(=O)NS(=O)(=O)c2ccc(OCC(C)C)cc2)cc1	Cav3 T inh -5.3, CYP2C9 inh 90
COc1cccc(NC(=O)C(NCCC(C)C)c2ccccc2)c1 (stereo not given)	Cav3 T inh -6.2
Clc1ccc(-c2nn3c(-c4ccncc4)nnc3s2)c(Cl)c1	CYP2C19 inhib 83.8 (no result: Cav3 T inh)
COC(=O)[C@@H]1C[C@@]2(O)[C@H](O)[C@H](O)[C@H](O)C[C@H]2N1CC(c1ccccc1)c1ccccc1	none (no result: CYP2C19 inhib, CYP2C19 activ, CYP2C9 inh, CYP2C9 activ)
Cn1c(=O)oc2cc(S(=O)(=O)Nc3ccc4c(c3)OCO4)ccc21	CYP2C19 inhib 80, CYP2C9 inh 53
CCOC(=O)c1nnc(-c2cccs2)nc1Oc1ccc(Cl)cc1	none
Cc1nc(N)nc(-c2ccccc2O)n1	none
CC(C)OC(=O)CCC1(C(=O)O)CCC(=O)NC1 (stereo not given)	none
COc1ccc(N2CCN(C(=O)CCc3ccc(S(=O)(=O)NCC(C)C)cc3)CC2)cc1	none (no result: CYP2C19 inhib, CYP2C19 activ, CYP2C9 inh, CYP2C9 activ)
CC(=O)Oc1ccc(N(C(C)=O)S(=O)(=O)c2cccs2)c2ccccc12	CYP2C19 inhib 88.5
CCCCn1nnnc1SCC(=O)Nc1ccc(C)cc1	CYP2C19 inhib 71
Cn1c(=O)oc2cc(S(=O)(=O)NC3CCCc4ccccc43)ccc21 (stereo not given)	none

Assay outcomes: PubChem, several laboratories
